Results: PubChem BioAssay (EPA / NIEHS)
Inconclusive results are not listed. Calls of active or inactive are those of the source. Rule for the calls: active = hit-call score of the fitted dose curve at least 0.9, where 1 is the maximum; inconclusive = response in the unintended direction; inactive = score below 0.9.

Each molecule was assayed against sheep Cyclooxygenase-2 (Cox2), PTGS2 (gene 443460) (UniProt P79208) (assay: NVS_ENZ_oCOX2: NovaScreen (NVS) Enzymatic Assay for sheep Cyclooxygenase-2 (Cox2) (AID 2283231)).
Method: NVS_ENZ_oCOX2 is a biochemical, single-readout assay that uses extracted gene-proteins from Ovine placenta in a tissue-based cell-free assay. Measurements were taken 0.66 hour after chemical dosing in a 96-well plate.NVS_ENZ_oCOX2 is one of one assay component(s) measured or calculated from the NVS_ENZ_oCOX2 assay. It is designed to make measurements of enzyme activity, a form of enzyme reporter, as detected with absorbance signals by Colorimetric technology.Data from the assay component NVS_ENZ_oCOX2 was analyzed into 1 assay endpoint. This assay endpoint, NVS_ENZ_oCOX2, was analyzed in the positive analysis fitting direction relative to DMSO as the negative control and baseline of activity. Using a type of enzyme reporter, loss-of-signal activity can be used to understand changes in the enzymatic activity as they relate to the gene PTGS2. Furthermore, this assay endpoint can be referred to as a primary readout, because this assay has produced multiple assay endpoints where this one serves a enzymatic activity function. To generalize the intended target to other relatable targets, this assay endpoint is annotated to the oxidoreductase intended target family, where the subfamily is cyclooxygenase.
Binding assays used specific radioligands (tritiated, iodinated) with non-radioactive competitive displacement ligands in agonist or antagonist protocols (as indicated) and various reference compounds and inhibitors to titrate specific binding to receptors and transporters. Most enzyme assays (CYPs, kinases, phosphatases, proteases, HDACs) used recombinant protein and specific substrates (fluorescence mostly, some colorimetric and radioactive) and inhibitors, followed by a biochemical separation of substrate and product. All assays for the biochemical HTS were initially run in duplicate at a single concentration (10 uM for CYP450 assays and 25 uM for all others). Assay-chemical combinations meeting a pre-defined threshold (e.g., 30% inhibition and other criteria defined below) were then run in singleton concentration-response format with maximum concentration of 20 uM for CYPs and 50 uM for all others. Each assay was run with positive and negative controls, and concurrent controls on every plate. The follow-up (secondary) screen tested active chemical-pairs in concentration series, as well as a few additional assays not tested in the primary screen, some selected negative inactives, and several cases re-run in the concentration series for confirmatory purposes.

sheep Cyclooxygenase-2 (Cox2), PTGS2 (gene 443460), sequence (P79208 whole entry, looked up): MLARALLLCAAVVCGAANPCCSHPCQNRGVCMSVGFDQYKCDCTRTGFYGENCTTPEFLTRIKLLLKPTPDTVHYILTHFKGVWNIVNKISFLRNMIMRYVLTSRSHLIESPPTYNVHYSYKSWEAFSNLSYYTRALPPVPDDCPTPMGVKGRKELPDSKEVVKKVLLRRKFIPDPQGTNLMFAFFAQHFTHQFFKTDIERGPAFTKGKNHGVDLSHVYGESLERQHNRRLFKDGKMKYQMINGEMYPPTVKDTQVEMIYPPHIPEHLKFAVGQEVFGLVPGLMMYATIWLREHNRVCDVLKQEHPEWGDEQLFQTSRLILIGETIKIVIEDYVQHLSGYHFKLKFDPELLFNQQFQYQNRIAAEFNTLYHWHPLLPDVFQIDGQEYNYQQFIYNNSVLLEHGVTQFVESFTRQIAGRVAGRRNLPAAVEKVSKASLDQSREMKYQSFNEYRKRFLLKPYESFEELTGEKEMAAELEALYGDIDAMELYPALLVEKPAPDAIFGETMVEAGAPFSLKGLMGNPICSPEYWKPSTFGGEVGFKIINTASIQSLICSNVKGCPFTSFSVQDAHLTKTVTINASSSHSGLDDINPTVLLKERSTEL

Compound | outcome | AC50
Oc1ccccc1O | inactive | –
CN(C)C(=O)NC1(c2ccccc2)CCN(CCC[C@]2(c3ccc(Cl)c(Cl)c3)CCCN(C(=O)c3ccccc3)C2)CC1 | – | 4.73 µM (active)
O=NO | inactive | –
COc1ccc(C(=O)Nc2nc3ccccc3c(NCc3ccccc3)c2C#N)cc1 | – | 13.7 µM (active)
C/C=C/c1ccc(OC)cc1 | inactive | –
O=C1c2c(O)cccc2Cc2cccc(O)c21 | – | 6.81 µM (active)
S=c1[nH]c2ccccc2s1 | – | 9.72 µM (active)
Cc1occc(=O)c1O | – | 17.6 µM (active)
CCc1nc(N)nc(N)c1-c1ccc(Cl)cc1 | inactive | –
CCc1cc(C2=C(C(=O)O)N(c3ccccc3C(F)(F)F)S(=O)(=O)c3ccccc32)cc2c1OCO2 | – | 19.2 µM (active)
